Results: publication PMC4552634, “A New Set of Chemical Starting Points with Plasmodium falciparum Transmission-Blocking Potential for Antimalarial Drug Discovery” (PLoS ONE, 2015)
The campaign covered roughly 13,000 compounds. About 3,200 (25%) showed an effect of 50% or more. This is one part of the list.

The molecules below were run on P. falciparum stage V gametocytes. Conditions: 48 h, 5 µM; inhibitor.
Design: BacTiter-Glo ATP luminescence viability of purified stage V gametocytes in 384-well plates, per cent inhibition versus DMSO

| Structure (SMILES) | % Inhibition [%] |
| --- | --- |
| CC(=O)Oc1cc(C)ccc1C1CCN(CCCCNC(=O)c2ccc(-c3ccc(C(F)(F)F)cc3)cc2)CC1 [TCMDC-138626] | 28.6 |
| CC(=O)NC1=NC(C)(C)N(OCc2ccc(Cl)c(Cl)c2)C(NC(C)=O)=N1 [TCMDC-131594] | -1.877 |
| c1ccc(CNc2nc(NCCN3CCCCC3)nc3ccccc23)cc1 [TCMDC-137554] | 18.64 |
| CC(O)C1CCCCN1C(=O)c1cccc(-c2ccc(-c3nc4cc(C(F)(F)F)ccc4[nH]3)cc2)c1 (centres unmarked) [TCMDC-132334] | -28.97 |
| CN(c1cc(NC(=O)c2cccs2)ccn1)C1CCN(Cc2cccc(F)c2)CC1 [TCMDC-135010] | 5.779 |
| Cc1cccc(C)c1OC(=O)C(C)C(O)C1(Sc2ccccc2)CCN(C)CC1 (centres unmarked) [TCMDC-132104] | 17.64 |
| CCNC(=O)c1ccc2c(c1)c(C)c(C)n2Cc1ccc(F)cc1 [TCMDC-124754] | 32.09 |
| CCCCCCNC(=O)C1Cc2c([nH]c3ccc(Br)cc23)C2(CCN(Cc3ccccc3)CC2)N1 (centres unmarked) [TCMDC-141181] | 96.4 |
| CCN(CC)CCNc1ccnc2[nH]c3ccc([N+](=O)[O-])cc3c12 [TCMDC-131978] | 4.282 |
| COc1ccc2cc(C(=O)NC3CCC(CCN4CCc5cc(C#N)ccc5C4)CC3)[nH]c2c1 (stereo not drawn) [TCMDC-139193] | -26.16 |
| CN1CCCN(Cc2ccc(-c3cccc(NC(=O)c4ccc(F)cc4)c3)cc2)CC1 [TCMDC-132634] | 12.81 |
| Clc1ccc(CNC2CCN(CC3CCCCC3)CC2)cc1 [TCMDC-141658] | -44.47 |
| COc1ccc2nccc([C@@H](O)CN3CCC(NC(=O)c4cc5c(F)cc(F)cc5[nH]4)CC3)c2c1 [TCMDC-140781] | -8.295 |
| O=C(C=Cc1cccs1)Nc1ccc(-c2nc3ccccc3[nH]2)cc1 [TCMDC-123926] | -97.24 |
| CCOc1cc(C)ccc1C1CCN(CCCCNC(=O)c2ccc(-c3ccc(Cl)cn3)cc2)CC1 [TCMDC-138562] | -60.76 |
| Cc1cc(NC(=O)NCCN2CCC(NS(=O)(=O)c3ccc(Br)cc3)C2)c2ccccc2n1 (stereo not drawn) [TCMDC-136139] | 5.798 |
| Cc1[nH]c(C)c(-c2ccc(-c3ccc(F)cc3)nc2)c(=O)c1Br [TCMDC-135925] | 64.89 |
| Oc1c(C(Nc2nc3ccccc3s2)c2ccccc2)ccc2cccnc12 (centres unmarked) [TCMDC-125565] | 82.54 |
| CCn1c(-c2nc(-c3ccnc(N4CCN(C)CC4)c3)cnc2N)nc2cc(S(C)(=O)=O)ccc21 [TCMDC-134155] | 31.49 |
| Cc1ccc(O)cc1Nc1ccnc2cc(-c3cccc(CNCCS(C)(=O)=O)c3)ccc12 [TCMDC-138472] | -16.38 |
| N#Cc1ccc(NC(=O)Nc2ccc(OC(F)(F)F)cc2)cc1 [TCMDC-123773] | 69.14 |
| OC(CNCCc1ccccc1)Cn1c2ccc(Cl)cc2c2cc(Cl)ccc21 (centres unmarked) [TCMDC-124135] | 17.2 |

| Structure (SMILES) | % Inhibition [%] |
| --- | --- |
| CN(C)CCOc1cc(NC(=O)/C=C/c2cccc3ccccc23)ccc1I [TCMDC-139119] | 42.15 |
| Cc1cc(N[C@@H](CC(C)C)C(=O)NCc2cccs2)nc(Nc2ccccc2)n1 [TCMDC-134739] | -4.41 |
| CS(=O)(=O)NCCCNCc1cccc(-c2cccc(-c3nc4cc(C(F)(F)F)ccc4[nH]3)c2)c1.O=C(O)C(F)(F)F [TCMDC-133086] | -10.1 |
| O=C1Nc2cccc3c2C1(CCCCN1CC=C(c2c[nH]c4ncccc24)CC1)CCC3 (centres unmarked) [TCMDC-140506] | -6.886 |
| CC(Cc1ccc(CNC(=O)NCc2ccc(CC(C)NCCc3cccc(Cl)c3)cc2)cc1)NCCc1cccc(Cl)c1 (stereo not drawn) [TCMDC-139648] | 111.4 |
| CCOc1cc(C(=O)NCCCN2CCCCC2C)ccc1-c1nc2ccc(Cl)cc2[nH]1 (stereo not drawn) [TCMDC-140915] | 4.733 |
| COc1ccc2nccc([C@@H](O)CN3CCC(NCc4cc5c(F)ccc(F)c5[nH]4)CC3)c2n1 [TCMDC-140749] | 33.6 |
| O=C(Nc1ccc(C(F)(F)F)cc1)NC1CCN(c2ccnc3ccccc23)CC1 [TCMDC-133587] | 54.56 |
| CCN(CC)CCN(Cc1ccc(-c2ccc(C(F)(F)F)cc2)cc1)C(=O)Cn1c(CCc2c(F)cc(F)cc2F)nc(=O)c2ccccc21 [TCMDC-140967] | 61.03 |
| CN1CCC(N2CCN(Cc3cccc(-c4ccc(-c5nc6ccc(F)cc6[nH]5)cc4)c3)CC2)CC1 [TCMDC-133858] | 97.12 |
| Cc1ccccc1C1CCN(C2CCC(NC(=O)/C=C/c3ccc(C(F)(F)F)cc3)CC2)CC1 (centres unmarked) [TCMDC-133511] | -86.18 |
| c1ccc(-c2nc(Nc3ccncc3)sc2-c2ccccc2)cc1 [TCMDC-139027] | -36.52 |
| CC(Nc1ccc2c(c1)OCCO2)C(=O)Nc1cc(C(F)(F)F)ccc1N1CCOCC1 (centres unmarked) [TCMDC-124859] | -69.42 |
| CS(=O)(=O)Cc1ccc(Nc2nccc(-c3c(-c4cccc(NC(=O)C5CCCCC5)c4)nn4ncccc34)n2)cc1 [TCMDC-135812] | -14.86 |
| O=[N+]([O-])c1nc(Br)n(Cc2ccc(Cl)cc2)n1 [TCMDC-125048] | 51.98 |
| COc1ccc(Br)cc1C1C2C(=O)N(c3ccc(Br)cc3)C(=O)C2C2(C(=O)O)CC(OCc3ccccc3)CN12 (stereo not drawn) [TCMDC-139264] | 14.59 |
| O=C(/C=C/c1ccc(Cl)c(Cl)c1)NCCCCCN1CCCN(C(=O)Nc2cccc(C(F)(F)F)c2)CC1 [TCMDC-135758] | 79.21 |
| CCNC(=O)Nc1ccc(N(C)c2ccnc(NC3CC3)n2)cc1 [TCMDC-138763] | 40.84 |
| COc1ccc(O)c(C(=O)c2cc(C#N)c(=O)n(-c3ccc(Oc4ccccc4)cc3)c2)c1 [TCMDC-123628] | -33.17 |
| Nc1nc(N)c2c3c(ccc2n1)CCC3 [TCMDC-137720] | -10.07 |
| CCC(Cc1cnc2nc(N)nc(N)c2n1)c1ccc(C(=O)N[C@@H](CCC(=O)O)C(=O)O)cc1 (stereo partly drawn) [TCMDC-137768] | -32.96 |
| COc1cc(-c2nnc(SCC(=O)Nc3cc(C)on3)n2C)cc(OC)c1O [TCMDC-123652] | -77.31 |

| Structure (SMILES) | % Inhibition [%] |
| --- | --- |
| Cc1ccc2nc(C)cc(N/N=C/c3ccccc3[N+](=O)[O-])c2c1 [TCMDC-123975] | -3.364 |
| Cc1noc(C)c1CN1CCCN(c2ccc3c(c2)CCN(Cc2ccc(-c4ncc[nH]4)cc2)CC3)CC1 [TCMDC-136548] | -0.683 |
| COc1cccc(Nc2nc(Nc3cccc(C#N)c3)cc(-c3ccncc3)n2)c1 [TCMDC-133447] | 6.387 |
| CC(=O)Oc1ccc(C(=O)Oc2ccccc2C#CC#N)cc1OC(C)=O [TCMDC-138111] | 22.32 |
| O=C(Cc1cccnc1)N(Cc1ccc(-c2ccc(CNCc3cccnc3)cn2)cc1)C1CCN(Cc2ccccc2)CC1 [TCMDC-141503] | 73.31 |
| COc1cccc(-c2[nH]c3ccccc3c2CN2CCC(c3c(C)cccc3C)CC2)c1 [TCMDC-141630] | 29.07 |
| COc1ccccc1C1CN(CCNC(=O)c2ncc(C)[nH]2)Cc2ccccc2O1 (centres unmarked) [TCMDC-124657] | -1.409 |
| Cc1csc2nc(-c3ccccn3)nc(Nc3ccncn3)c12 [TCMDC-138927] | 119.9 |
| O=C(NCc1ccc(C(=O)NC2CCCCC2)cc1)c1ccc(O)c(-c2ccc(Cl)c(Cl)c2)c1 [TCMDC-140825] | -4.793 |
| COc1ccc2nc(C)cc(N/N=C/C=C/c3ccccc3)c2c1 [TCMDC-142095] | 88.89 |
| COc1cccc2c1CCN(CCN1CCC(CNC(=O)c3ccc(-c4ccc(C#N)cc4)cc3)CC1)C2 [TCMDC-134140] | 16.45 |
| CC1(C)NC(N)=NC(=N)N1OCc1ccc(-c2ccccc2)cc1 [TCMDC-131591] | -7.815 |
| Fc1ccc2nc(-c3ccc(-c4ccc(CN5CCN(c6cnccn6)CC5)cc4)s3)[nH]c2c1 [TCMDC-133893] | 9.584 |
| O=C(Nc1cccc(CN2CCN(C(=O)c3cccs3)CC2)c1)c1cccs1 [TCMDC-136329] | 33.24 |
| COc1ccc2nc3cc(Cl)ccc3c(NCCNCC(O)CO)c2n1 (centres unmarked) [TCMDC-137938] | 74.53 |
| C=CCc1cc(C2CCN(CCCCNC(=O)c3ccc(-c4ccc(C#N)cc4)cc3)CC2)c(OCC(N)=O)c2c1CCCC2 [TCMDC-135625] | -14.83 |
| CN1CCCC(CN2CCN(Cc3cccc(-c4csc(-c5nc6ccccc6[nH]5)c4)c3)CC2)C1 (centres unmarked) [TCMDC-133913] | 1.76 |
| CC(=O)Nc1nc(C(=O)Nc2cccc(-c3ccc(-c4nc5c(C)cccc5[nH]4)cc3)c2)cs1 [TCMDC-137123] | 80.9 |
| CN1CCN(c2ccc(Nc3c(C(N)=O)cnc4cc(-c5ccoc5)ccc34)cc2)CC1.Cl [TCMDC-135440] | -93.68 |
| O=C(NCC1CCN(CCN2CCC(c3cn(CCO)c4ccccc34)CC2)CC1)c1ccc(-c2ccc(C(F)(F)F)cc2)cc1 [TCMDC-138856] | 114.3 |
| O=C(Nc1cccc(-c2cccc(-c3nc4ccc(F)cc4[nH]3)c2)c1)Nc1ccc(F)c(F)c1F [TCMDC-133233] | -45 |
